From PubChem BioAssay (NCI)
This is part of a sample that, as a whole, favours compounds with a hit. Of some 83,000 tested, about 20% had one in any assay.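 Each cell line was grown in a 96-well plate and treated with one concentration of compound for 48 hours. Values below 10 were considered active.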 The source made the active and inactive calls.

These molecules were tested on SNB-75 CNS (assay: NCI-60 one-dose screen, 48 h (100 = growth as untreated, 0 = no growth, -100 = all killed)). Details: 10 µM unless noted.
For `COc1ccc2c(c1)NC(=O)CN2c1nc(NC2CC2)nc2ccccc12`, the growth was 31.4% (inactive). With `Nc1c(C(=O)Nc2cccc(Cl)c2Cl)sc2nc3c(cc12)C(=O)CCC3` the growth was 54.7% (inactive). In the case of `CC(=O)Nc1ccc(S(=O)(=O)N2C(=O)CCC2C(=O)Nc2ccc(Br)cc2)cc1` (stereo not given), the growth is reported as 59% (inactive). With `Nc1nc(-c2cc3ccccc3o2)cc(=O)c(=O)[nH]1` the growth was 102% (inactive). In the case of `Cc1nn(-c2ccc(Cl)cc2)c(=O)n1CCOc1ccccc1Cl`, the growth is reported as 70.6% (inactive). `Cc1cc(C(=O)CSc2nc3ccccc3c(=O)[nH]2)c(C)n1C` was tested, and the growth was 118% (inactive). For `Cc1ccc(C2=NN(c3ccc(S(=O)(=O)NC(=O)NCc4ccccc4)cc3)C(c3ccc(N(C)C)cc3)C2)c(C)c1` (stereo not given), the growth was 65.1% (inactive). In the case of `O=C(/C=C/CN1CCOCC1)Nc1cc2c(Nc3cccc(Cl)c3F)ncnc2cc1OCCOC(F)F`, the growth is reported as 63% (inactive). With `COc1ccc(/C(=N/O)c2cc(OC)c(OC)c(OC)c2)c(OC)c1N` the growth was 8.03% (active). `O=[N+]([O-])c1ccc(S(=O)(=O)N2CCN(c3ccnc4cc(Cl)ccc34)CC2)c([N+](=O)[O-])c1` was tested, and the growth was 73.8% (inactive). In the case of `Cc1cc(N/C=c2\sc3ncnn3c2=O)no1`, the growth is reported as 91.3% (inactive). For `O=C(Nc1ccc(F)c(Cl)c1)c1n[nH]c(=O)c2ccccc12`, the growth was 94.2% (inactive). For `O=C(CCCn1c(=O)c2sc3ccccc3c2n2nnc(-c3ccccc3)c12)NCCc1cnc[nH]1`, the growth was 28.2% (inactive). With `CC1=C(C#N)C(C)(C)C(C#N)=C(C)N1` the growth was 79.5% (inactive). For `COc1cc(CCn2nnc3c(Nc4ccc(N5CCOCC5)cc4)ncnc32)cc(OC)c1`, the growth was 94.2% (inactive).
